The nature of assay [1]: compounds binding Alexa647 anti-His antibody – biochemical, small-molecule microarray, 635 nm fluorescence, artefact control for SMM control protein annotation, primary screen (AID 1128).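 Note: score merges feature fluorescence with signal-to-noise for each printed compound spot.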 The settings on record: higher = more signal.
Assay [2] concerns Human papillomavirus type 1a E7 protein (residues 1-88). Put plainly: HPV1a E7 small-molecule binders, primary screen, biochemical, small-molecule microarray, residues 1-88, 635 nm (AID 1129). The conditions noted are these: small-molecule microarray binding, fluorescence 635 nm; higher = more signal.
Assay [3] has as its target Focal adhesion kinase 1 (Homo sapiens) (UniProt Q05397). Put plainly: PTK2 protein binding on printed compound slides – biochemical, small-molecule microarray, 635/667 nm fluorescence, BSA, DTT, primary screen (AID 1130).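 Note: composite of spot emission at 667 nm and signal to noise over triplicate slides.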 The settings on record: 635 nm fluorescence, higher = more signal.
Assay [4] has as its system Fibrinogen (Alexa647-labelled). Put plainly: Alexa647-fibrinogen binding to printed small molecules – biochemical, small-molecule microarray, 635/667 nm fluorescence, artefact control for SMM control-protein annotation, profiling panel (AID 1131).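 Note: z-score merges 667 nm fluorescence with per-spot signal-to-noise over triplicate slides.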 The settings on record: fibrinogen-A647 binding fluorescence, higher = more signal.
Assay [5] addresses Follistatin (Homo sapiens) (UniProt P19883). In words: FST protein binding to printed compounds – biochemical, small-molecule microarray, 635/667 nm fluorescence, primary screen (AID 1132). The conditions noted are these: 635 nm fluorescence, higher = more signal.
The target in assay [6] is Fibroblast growth factor 2 (Homo sapiens) (UniProt P09038). In words: basic fibroblast growth factor binding to printed compounds – biochemical, small-molecule microarray, 635/667 nm fluorescence, primary screen (AID 1133). The conditions noted are these: FGF2, fluorescence 635/667, higher = more signal.
Chain of Fibroblast growth factor 2 (Homo sapiens) (P09038 whole entry, looked up): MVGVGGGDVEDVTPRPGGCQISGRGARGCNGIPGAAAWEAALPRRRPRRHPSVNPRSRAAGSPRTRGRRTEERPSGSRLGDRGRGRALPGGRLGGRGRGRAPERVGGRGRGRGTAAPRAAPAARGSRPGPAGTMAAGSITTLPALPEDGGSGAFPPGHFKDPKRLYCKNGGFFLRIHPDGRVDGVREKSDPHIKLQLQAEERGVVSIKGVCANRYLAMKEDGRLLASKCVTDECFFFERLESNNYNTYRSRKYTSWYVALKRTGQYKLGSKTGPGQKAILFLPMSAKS
Assay [7] is described as follows: JC-1 mitochondrial potential readout, lung cancer cells – cell-based, A549, JC-1 fluorescence, basal, 24 h, 100 nL, profiling panel (AID 1138).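 Note: A549 lung adenocarcinoma cells under basal conditions with no added stimulus; test concentration not given here.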 The conditions noted are these: higher = more signal.
The test system of a further assay is Lefty1. Put plainly: Lefty1 protein binding to printed compounds – biochemical, small-molecule microarray, 635/667 nm fluorescence, primary screen (AID 1139). The settings on record: fluorescence 635/667, higher = more signal.
Assay [8] deals with wheat germ agglutinin (Triticum aestivum), Alexa647-labelled. Put plainly: Alexa647-WGA lectin binding to printed small molecules – biochemical, small-molecule microarray, 635/667 nm fluorescence, artefact control for SMM control-protein annotation, profiling panel (AID 1140).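 Note: score merges 667 nm feature emission with signal to noise over triplicate slides.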 The settings on record: WGA-A647 binding, 635 nm fluorescence, higher = more signal.
In assay [9] the target is Luciferin 4-monooxygenase (Photinus pyralis) (UniProt P08659). In words: inhibition of purified Photinus pyralis luciferase – biochemical, luminescence, purified enzyme, 2006 set, primary screen (AID 1141).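 Note: cell-free assay with purified firefly luciferase at 100 ng per well in PBS; test concentration not given here.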 The conditions noted are these: purified firefly luciferase, SteadyGlo luminescence, 30 min; higher = more signal, called active from +8 up or from −8 down.
Chain of Luciferin 4-monooxygenase (Photinus pyralis) (P08659 whole entry, looked up): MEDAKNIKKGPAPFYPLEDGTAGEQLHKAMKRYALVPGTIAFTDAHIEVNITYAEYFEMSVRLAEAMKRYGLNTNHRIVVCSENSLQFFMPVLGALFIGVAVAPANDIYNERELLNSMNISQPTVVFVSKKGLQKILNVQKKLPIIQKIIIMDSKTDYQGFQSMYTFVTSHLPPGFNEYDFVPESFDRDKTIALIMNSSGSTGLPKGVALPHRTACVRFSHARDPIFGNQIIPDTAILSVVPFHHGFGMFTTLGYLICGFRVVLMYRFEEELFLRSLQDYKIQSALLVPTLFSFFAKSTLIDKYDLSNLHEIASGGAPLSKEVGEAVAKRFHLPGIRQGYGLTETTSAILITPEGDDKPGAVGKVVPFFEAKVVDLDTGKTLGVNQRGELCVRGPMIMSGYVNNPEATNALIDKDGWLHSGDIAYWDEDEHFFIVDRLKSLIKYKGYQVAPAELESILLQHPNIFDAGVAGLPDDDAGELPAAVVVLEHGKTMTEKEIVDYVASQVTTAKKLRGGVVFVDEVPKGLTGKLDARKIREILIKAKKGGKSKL
Assay [10] relates to Wnt5a (protein binding on small-molecule microarray). In words: small molecules binding Wnt5a protein – biophysical, small-molecule microarray, 635/667 nm fluorescence, primary screen (AID 1142).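 Note: fluorescence read at 667 nm with signal to noise per printed feature.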 The settings on record: 635 nm fluorescence, higher = more signal.
The nature of assay [11]: ATP-based viability of Huh7 replicon cells – cell-based, CellTiter-Glo luminescence, basal, 48 h, cytotoxicity control for HCV replication inhibitor project, primary screen (AID 1143).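 Note: Huh7 hepatoma cells carrying a hepatitis C replication reporter with no stimulus; test concentration not given here.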 The conditions noted are these: higher = more signal, called active from +8 up or from −8 down. On the technique in general: Replicon systems follow genome replication, usually without infectious particles.

Assay [12] is described as follows: Pseudomonas biofilm growth suppression – PAO1 strain, BacTiter-Glo luminescence, LB-PBS, primary screen (AID 1144). The settings on record: P. aeruginosa PAO1 biofilm, 12 h, higher = more signal.
Assay [13] is described as follows: basal CRE-LacZ reporter activity in PC12 – cell-based, unstimulated, primary screen (AID 1145). The settings on record: no forskolin, luminescence, 4.5 h, higher = more signal, called active from +8 up or from −8 down.
Assay [14] in a line: forskolin-driven CRE-LacZ activity in PC12 – cell-based, CRE-LacZ reporter, forskolin-stimulated, primary screen (AID 1146).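 Note: PC12 cells with 6xCRE LacZ reporter stimulated by forskolin 10 µM; beta-galactosidase reporter signal reflecting CREB driven transcription.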 The settings on record: luminescence, 4.5 h, higher = more signal, called active from +8 up or from −8 down.
Assay [15] has as its target Streptavidin (Streptomyces avidinii) (UniProt P22629). Put plainly: compounds binding control protein streptavidin – biophysical, small-molecule microarray, 635/667 nm fluorescence, artefact control for SMM compound annotation, primary screen (AID 1147).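 Note: signal reflects streptavidin binding to arrayed compounds as a control protein.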 The settings on record: higher = more signal.
Assay [16] is described as follows: probe aInhba binding on compound microarray – biochemical, small-molecule microarray, 635/667 nm fluorescence, primary screen (AID 1148).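 Note: score merges 667nm spot fluorescence with signal-to-noise for antibody binding to printed compounds.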 The conditions noted are these: higher = more signal.
Assay [17] deals with Torsin-1A (Homo sapiens) (UniProt O14656). Put plainly: TOR1A wild-type binding on microarray – cell lysate, small-molecule microarray, lysate, 635/667 nm, primary screen (AID 1149). The conditions noted are these: COS7 hTOR1A-WT lysate, 635 nm fluorescence, higher = more signal.
Chain of Torsin-1A (Homo sapiens) (O14656 whole entry, looked up): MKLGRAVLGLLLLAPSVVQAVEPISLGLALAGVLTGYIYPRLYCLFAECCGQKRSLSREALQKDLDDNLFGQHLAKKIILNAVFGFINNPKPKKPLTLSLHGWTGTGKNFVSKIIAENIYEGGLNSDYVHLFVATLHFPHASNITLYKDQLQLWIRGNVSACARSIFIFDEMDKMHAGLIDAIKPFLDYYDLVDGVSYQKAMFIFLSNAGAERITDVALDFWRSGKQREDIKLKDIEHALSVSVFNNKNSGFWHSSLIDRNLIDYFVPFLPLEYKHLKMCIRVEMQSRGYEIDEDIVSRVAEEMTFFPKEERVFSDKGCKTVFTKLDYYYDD
The target is the same in assay [18]. Put plainly: torsin A mutant lysate binding on microarrays – cell lysate, small-molecule microarray, COS7 lysate, 635/667 nm fluorescence, primary screen (AID 1150).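 Note: score pools 667 nm emission and signal to noise measuring lysate protein binding.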 The conditions noted are these: COS7 hTOR1A mutant lysate, 635 nm fluorescence, higher = more signal.
The subject of assay [19] is Sonic hedgehog protein (Shh). Put plainly: Sonic hedgehog microarray binding compounds – biochemical, small-molecule microarray, 635/667 nm fluorescence, primary screen (AID 1151).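 Note: Shh protein binding to compounds spotted on small-molecule microarray slides; score combines spot fluorescence intensity with signal-to-noise across triplicate slides.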 The settings on record: 635 nm fluorescence, higher = more signal.

Activity calls are given as the source filed them. Unless noted, the rule behind the calls is not given here.

Chain of Follistatin (Homo sapiens) (P19883 whole entry, looked up): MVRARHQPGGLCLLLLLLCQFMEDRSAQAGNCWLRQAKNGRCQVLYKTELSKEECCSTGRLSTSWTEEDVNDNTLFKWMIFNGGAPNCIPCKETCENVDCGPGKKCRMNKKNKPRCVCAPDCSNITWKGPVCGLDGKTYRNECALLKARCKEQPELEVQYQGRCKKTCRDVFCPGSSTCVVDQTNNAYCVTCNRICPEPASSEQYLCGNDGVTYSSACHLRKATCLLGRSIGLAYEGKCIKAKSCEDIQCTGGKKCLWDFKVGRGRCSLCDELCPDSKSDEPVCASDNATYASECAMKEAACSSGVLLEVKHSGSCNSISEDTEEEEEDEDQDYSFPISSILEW
Chain of Focal adhesion kinase 1 (Homo sapiens) (Q05397 whole entry, looked up): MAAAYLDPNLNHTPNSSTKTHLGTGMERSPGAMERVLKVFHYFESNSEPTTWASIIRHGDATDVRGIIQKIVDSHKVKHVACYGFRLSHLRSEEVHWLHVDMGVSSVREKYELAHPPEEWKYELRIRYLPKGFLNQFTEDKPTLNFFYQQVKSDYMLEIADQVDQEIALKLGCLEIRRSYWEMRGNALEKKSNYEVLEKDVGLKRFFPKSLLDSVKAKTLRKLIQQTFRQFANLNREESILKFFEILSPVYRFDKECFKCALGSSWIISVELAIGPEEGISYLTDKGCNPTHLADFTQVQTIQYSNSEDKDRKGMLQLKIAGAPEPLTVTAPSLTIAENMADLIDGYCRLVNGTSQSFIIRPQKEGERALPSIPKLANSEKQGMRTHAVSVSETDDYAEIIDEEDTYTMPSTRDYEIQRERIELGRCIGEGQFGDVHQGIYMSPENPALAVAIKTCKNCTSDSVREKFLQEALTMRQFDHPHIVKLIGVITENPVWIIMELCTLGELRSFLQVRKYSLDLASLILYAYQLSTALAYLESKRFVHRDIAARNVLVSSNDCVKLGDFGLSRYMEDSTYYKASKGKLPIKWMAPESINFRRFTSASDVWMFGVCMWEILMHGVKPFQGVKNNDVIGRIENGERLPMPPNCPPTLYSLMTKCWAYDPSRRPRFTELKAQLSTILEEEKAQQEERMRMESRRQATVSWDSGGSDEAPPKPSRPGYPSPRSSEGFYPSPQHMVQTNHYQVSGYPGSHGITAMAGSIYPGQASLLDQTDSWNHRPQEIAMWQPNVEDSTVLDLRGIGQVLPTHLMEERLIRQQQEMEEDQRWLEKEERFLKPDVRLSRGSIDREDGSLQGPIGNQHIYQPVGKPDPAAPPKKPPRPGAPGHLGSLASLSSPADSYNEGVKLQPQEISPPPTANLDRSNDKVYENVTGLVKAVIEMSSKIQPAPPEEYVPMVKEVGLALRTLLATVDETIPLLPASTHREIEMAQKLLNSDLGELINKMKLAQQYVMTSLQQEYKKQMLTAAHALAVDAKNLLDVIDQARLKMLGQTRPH
Chain of Streptavidin (Streptomyces avidinii) (P22629 whole entry, looked up): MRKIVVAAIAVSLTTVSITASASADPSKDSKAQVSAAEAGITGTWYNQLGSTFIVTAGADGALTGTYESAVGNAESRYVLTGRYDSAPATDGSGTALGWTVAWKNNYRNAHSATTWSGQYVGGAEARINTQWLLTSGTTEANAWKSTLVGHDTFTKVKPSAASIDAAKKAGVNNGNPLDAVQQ

Consider `CC(C)C[C@H]1NC(=O)[C@H](Cc2ccccc2)NC(=O)[C@@]23C(=O)N[C@@H](Cc4ccccc4)C2[C@H](C)[C@@]2(C)O[C@H]2C3/C=C/C/C=C\CNC1=O` (stereo not given in full), for which the composite z-score turned out to be 0.701 in assay [1]; 0.475 in [2]; 0.899 in [3]; 0.315 in assay [4]; 0.927 in assay [5]; 1.01 in assay [6]. Besides, the composite z-score in the assay with Lefty1 is 0.376; in assay [8], 0.658; in assay [10], 0.116; in assay [15], 0.494; in [16] it was -0.0552; with Torsin-1A (Homo sapiens) [17], 0.471. In addition, the composite z-score with Torsin-1A (Homo sapiens) [18] is 0.855; in assay [19], 0.889. In addition, the z-score in [7] was -0.000177; in assay [9] it was -0.179 (inactive); in assay [11] it was -1.29 (inactive); in assay [12], 0.338 (inactive); in assay [13], 0.67 (inactive); in [14], 0.105 (inactive).

As for `C=CCOC(=O)[C@H]1[C@@H]2C(=O)O[C@@H](c3ccccc3)[C@@H](c3ccccc3)N2[C@@H](c2ccc(OCCOC(=O)[C@H]3C[C@H]4C(=O)NCC(=O)N4[C@H]3c3ccc(O)cc3)cc2)[C@]12C(=O)Nc1ccc(I)cc12`, the composite z-score in [1] was found to be 0.611; in assay [2] it was 0.956; in assay [3], 0.351; in assay [4], 0.843; in assay [5], 1.2; in [6] it was 1.53. Also, the composite z-score is 0.971 with Lefty1; 0.204 in [8]; 0.112 in assay [10]; 0.343 in [15]; -0.0736 in assay [16]; 0.406 with Torsin-1A (Homo sapiens) [17]. Besides, the composite z-score is 0.349 with Torsin-1A (Homo sapiens) [18] and 1.55 in [19]. The z-score in [7] is -1.28; in assay [9], -0.8 (inactive); in assay [11] it was -0.402 (inactive); in assay [12], -1.01 (inactive); in assay [13], -0.13 (inactive); in assay [14], -0.8 (inactive).

As for `O=C1C2C=CC(C(O)c3cccc(O)c3)N(Nc3ccccc3F)C2C(=O)N1c1ccccc1` (stereo not given), the composite z-score in assay [1] was 0.933; in assay [2], 0.137; in assay [3], 0.158; in assay [4] it was 0.327; in [5] it was 0.434; in assay [6], -0.214. The composite z-score with Lefty1 is 0.474; in [8], 0.248; in assay [10], -0.333; in assay [15], -0.344; in assay [16] it was -0.21; with Torsin-1A (Homo sapiens) [17], -0.701. The values for the composite z-score (in the assay with Torsin-1A (Homo sapiens) [18]; in assay [19]) were 0.239 and 0.0048, respectively. Further, the z-score was -0.846 in [7]; 0.883 (inactive) in assay [9]; -6.08 (inactive) in assay [11]; -2.21 (inactive) in assay [12]; -0.471 (inactive) in assay [13]; -0.556 (inactive) in [14].

In the case of `COCCn1c(C(=O)N2CCCC2)cc2c1C[C@H]1CN(C(=O)c3ccccc3)[C@@](Cc3ccccc3)(C(=O)OC)[C@@H]21`, the composite z-score in assay [1] worked out at 1.09; in [2], 0.822; in [3] it was 1.54; in [4], 0.948; in [5], 0.298; in assay [6], 0.121. The composite z-score is 0.334 in the assay with Lefty1; 1.11 in assay [8]; 0.576 in [10]; 0.393 in assay [15]; 0.679 in assay [16]; 0.22 with Torsin-1A (Homo sapiens) [17]. The composite z-score is 1.18 with Torsin-1A (Homo sapiens) [18] and -0.193 in assay [19]. Besides, the z-score is 0.109 in [7]; 2.58 (inactive) in [9]; -1.01 (inactive) in [11]; -0.784 (inactive) in assay [12]; -0.182 (inactive) in assay [13]; -0.034 (inactive) in [14].

As for `CO[C@H]1O[C@H](CO)[C@@H](OC(=O)Nc2ccccc2)[C@@H]2OC(=O)[C@H](Cc3ccccc3)C/C=C/C[C@@H](Cc3ccccc3)C(=O)O[C@@H]12`, the composite z-score in [1] stood at 2.3; in assay [2] it was 1.13; in [3], 0.473; in assay [4], 0.718; in [5], 1.29; in assay [6], 1.74. Further, the composite z-score in the assay with Lefty1 was 1.33; in [8], 0.588; in assay [10], 0.399; in assay [15], 0.564; in assay [16] it was -0.0762; in the assay with Torsin-1A (Homo sapiens) [17], 0.527. For the same compound, the figures for the composite z-score (in the assay with Torsin-1A (Homo sapiens) [18]; in assay [19]) were 0.348 and 1.62, respectively. For the same compound, the z-score is 2.27 in assay [7]; -0.617 (inactive) in assay [9]; -3.81 (inactive) in assay [11]; -0.805 (inactive) in assay [12]; 0.512 (inactive) in [13]; -1.36 (inactive) in assay [14].

Source of the values: PubChem BioAssay.
